The text below walks through data of PMC10812921, “Transcriptional Coactivator BOB1 (OBF1, OCA-B) Modulates the Specificity of DNA Recognition by the POU-Domain Factors OCT1 and OCT2 in a Monomeric Configuration”.

In one assay the target is POU1 (OCT1 POU domain) (human, UniProt P14859 260-458). Description: EMSA-SELEX-seq; no BOB1; 20 mM Tris-HCl pH 7.6, 140 mM NaCl, 10% glycerol, 0.5 mM EDTA, 0.05% Triton X-100, 0.1 mg/mL BSA, 0.1 mg/mL poly(dI-dC), 5 mM DTT, room temperature, 20 min; high values mean tight binding. To be noted: protein: recombinant; dsDNA, one strand shown. The essentials: (§1)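 A double-stranded random 35-nt library (300 ng, PCR-amplified) was incubated with 30 ng tagged POU-domain protein, with or without 28 ng coactivator protein, in 20 μL Tris–HCl pH 7.6 binding buffer for 20 min at RT. The proteins had been expressed in E. coli BL21, purified under denaturing conditions and renatured. Complex bands from native 6% PAGE were eluted and PCR-amplified over four rounds, then sequenced on Illumina. For binding preference, the percentage of sequenced 8-mers matching a motif pattern was calculated.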
Sequence of POU1 (OCT1 POU domain) (P14859 260-458): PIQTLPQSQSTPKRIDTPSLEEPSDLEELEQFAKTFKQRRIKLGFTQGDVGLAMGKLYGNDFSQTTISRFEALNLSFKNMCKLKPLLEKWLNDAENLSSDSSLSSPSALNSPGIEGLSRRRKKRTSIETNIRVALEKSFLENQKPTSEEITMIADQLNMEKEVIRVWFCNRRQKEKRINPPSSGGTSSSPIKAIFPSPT
A general note: A gel shift assay detects complexes by their altered migration in electrophoresis.
For the sequence ATCCCAAG, the binding signal is 0.0172 % of ANNNNAAN 8-mers.

With AGCTCAAT, the binding signal was 0.037 % of ANNNNAAN 8-mers.

Turning to AACATAAA, the binding signal was 0.101 % of ANNNNAAN 8-mers.

As to AGCAGAAT, the binding signal was 0.0435 % of ANNNNAAN 8-mers.

In the case of ATTTTAAA, the binding signal is 0.198 % of ANNNNAAN 8-mers.

Take ACAGCAAG: the binding signal is 0.0156 % of ANNNNAAN 8-mers.

For AGGCAAAG, the binding signal was 0.146 % of ANNNNAAN 8-mers.

For ATCACAAA, the binding signal was 0.0332 % of ANNNNAAN 8-mers.

Turning to AGGCCAAT, the binding signal is 0.0339 % of ANNNNAAN 8-mers.

With AGGTCAAT, the binding signal is 0.0557 % of ANNNNAAN 8-mers.

Regarding AGCTGAAG, the binding signal was 0.0187 % of ANNNNAAN 8-mers.

For the sequence AGATGAAT, the binding signal was 0.119 % of ANNNNAAN 8-mers.

In the case of AGGAAAAT, the binding signal was 0.287 % of ANNNNAAN 8-mers.

For the sequence ACTGTAAT, the binding signal was 0.0572 % of ANNNNAAN 8-mers.

Consider ATTTGAAG, for which the binding signal is 0.0713 % of ANNNNAAN 8-mers.

Consider ATTTTAAT, for which the binding signal was 0.672 % of ANNNNAAN 8-mers.

Turning to AATAAAAC, the binding signal is 0.0751 % of ANNNNAAN 8-mers.

Turning to AAACGAAC, the binding signal was 0.0328 % of ANNNNAAN 8-mers.

Consider ATTATAAC, for which the binding signal is 0.0713 % of ANNNNAAN 8-mers.

AGGTAAAT: the binding signal was 0.379 % of ANNNNAAN 8-mers.

As for ATAGAAAC, the binding signal was 0.0328 % of ANNNNAAN 8-mers.

Regarding AGGGAAAG, the binding signal is 0.194 % of ANNNNAAN 8-mers.

As for AGCTAAAC, the binding signal was 0.0187 % of ANNNNAAN 8-mers.

Take ACCACAAT: the binding signal was 0.0179 % of ANNNNAAN 8-mers.

Consider ATCCAAAA, for which the binding signal is 0.0591 % of ANNNNAAN 8-mers.

Turning to ACGACAAT, the binding signal was 0.029 % of ANNNNAAN 8-mers.

With ATGTAAAT, the binding signal is 3.45 % of ANNNNAAN 8-mers.

Consider ATTTCAAA, for which the binding signal is 0.0866 % of ANNNNAAN 8-mers.

As to ATCACAAT, the binding signal is 0.045 % of ANNNNAAN 8-mers.

As to AGTTGAAC, the binding signal was 0.0259 % of ANNNNAAN 8-mers.

On to AGAAGAAT, for which the binding signal is 0.0515 % of ANNNNAAN 8-mers.

Regarding ACGATAAA, the binding signal is 0.037 % of ANNNNAAN 8-mers.

As to AAAAAAAT, the binding signal is 0.13 % of ANNNNAAN 8-mers.

With ATCTTAAC, the binding signal was 0.0351 % of ANNNNAAN 8-mers.

For the sequence AGTAAAAG, the binding signal is 0.061 % of ANNNNAAN 8-mers.

Turning to ATAATAAG, the binding signal was 0.182 % of ANNNNAAN 8-mers.

For the sequence ACCTAAAT, the binding signal was 0.0393 % of ANNNNAAN 8-mers.

ATCCGAAA: the binding signal is 0.0305 % of ANNNNAAN 8-mers.

For the sequence AGTTTAAA, the binding signal was 0.0881 % of ANNNNAAN 8-mers.

Consider ATCTCAAA, for which the binding signal was 0.0435 % of ANNNNAAN 8-mers.

In a further assay the target is T1, POU2 (OCT2 POU domain) (human, UniProt P09086 175-386).
T1 sequence: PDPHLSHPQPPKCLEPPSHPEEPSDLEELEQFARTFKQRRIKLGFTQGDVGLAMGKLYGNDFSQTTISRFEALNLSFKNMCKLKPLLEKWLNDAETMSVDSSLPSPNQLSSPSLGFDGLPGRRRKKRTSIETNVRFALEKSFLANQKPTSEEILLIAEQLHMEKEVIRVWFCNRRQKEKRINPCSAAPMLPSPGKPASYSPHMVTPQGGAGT
The assay is described as above. To be noted: protein: recombinant; dsDNA, one strand shown. The essentials:
as §1
ATCCCAAG: the binding signal is 0.0167 % of ANNNNAAN 8-mers.

AGCTCAAT: the binding signal is 0.0316 % of ANNNNAAN 8-mers.

Regarding AACATAAA, the binding signal is 0.125 % of ANNNNAAN 8-mers.

Turning to AGCAGAAT, the binding signal is 0.0621 % of ANNNNAAN 8-mers.

With ATTTTAAA, the binding signal is 0.204 % of ANNNNAAN 8-mers.

Take ACAGCAAG: the binding signal was 0.0155 % of ANNNNAAN 8-mers.

Consider AGGCAAAG, for which the binding signal was 0.0783 % of ANNNNAAN 8-mers.

With ATCACAAA, the binding signal was 0.0374 % of ANNNNAAN 8-mers.

Turning to AGGCCAAT, the binding signal is 0.0443 % of ANNNNAAN 8-mers.

For AGGTCAAT, the binding signal was 0.0662 % of ANNNNAAN 8-mers.

As for AGCTGAAG, the binding signal is 0.0265 % of ANNNNAAN 8-mers.

On to AGATGAAT, for which the binding signal was 0.171 % of ANNNNAAN 8-mers.

For AGGAAAAT, the binding signal was 0.2 % of ANNNNAAN 8-mers.

For ACTGTAAT, the binding signal was 0.0788 % of ANNNNAAN 8-mers.

For ATTTGAAG, the binding signal was 0.0604 % of ANNNNAAN 8-mers.

With ATTTTAAT, the binding signal is 0.679 % of ANNNNAAN 8-mers.

Consider AATAAAAC, for which the binding signal is 0.0967 % of ANNNNAAN 8-mers.

As for AAACGAAC, the binding signal is 0.0293 % of ANNNNAAN 8-mers.

As for ATTATAAC, the binding signal is 0.113 % of ANNNNAAN 8-mers.

Turning to AGGTAAAT, the binding signal was 0.269 % of ANNNNAAN 8-mers.

On to ATAGAAAC, for which the binding signal is 0.0455 % of ANNNNAAN 8-mers.

With AGGGAAAG, the binding signal was 0.136 % of ANNNNAAN 8-mers.

In the case of AGCTAAAC, the binding signal is 0.0236 % of ANNNNAAN 8-mers.

ACCACAAT: the binding signal is 0.0178 % of ANNNNAAN 8-mers.

As for ATCCAAAA, the binding signal was 0.0414 % of ANNNNAAN 8-mers.

On to ACGACAAT, for which the binding signal is 0.0299 % of ANNNNAAN 8-mers.

As for ATGTAAAT, the binding signal was 2.89 % of ANNNNAAN 8-mers.

ATTTCAAA: the binding signal is 0.0852 % of ANNNNAAN 8-mers.

In the case of ATCACAAT, the binding signal is 0.0518 % of ANNNNAAN 8-mers.

For the sequence AGTTGAAC, the binding signal is 0.0253 % of ANNNNAAN 8-mers.

With AGAAGAAT, the binding signal was 0.0737 % of ANNNNAAN 8-mers.

For ACGATAAA, the binding signal was 0.0432 % of ANNNNAAN 8-mers.

AAAAAAAT: the binding signal was 0.12 % of ANNNNAAN 8-mers.

Consider ATCTTAAC, for which the binding signal was 0.0449 % of ANNNNAAN 8-mers.

On to AGTAAAAG, for which the binding signal is 0.0662 % of ANNNNAAN 8-mers.

With ATAATAAG, the binding signal was 0.258 % of ANNNNAAN 8-mers.

As for ACCTAAAT, the binding signal was 0.0489 % of ANNNNAAN 8-mers.

For ATCCGAAA, the binding signal is 0.0374 % of ANNNNAAN 8-mers.

As for AGTTTAAA, the binding signal is 0.0938 % of ANNNNAAN 8-mers.

As to ATCTCAAA, the binding signal was 0.0443 % of ANNNNAAN 8-mers.
